PubChem BioAssay AID1159580 (chemical genetic matrix, 2015)
In all, about 5,500 compounds went through this assay and about 2,000 (36%) were called active. About 18% were inconclusive and are not listed. Cut-off read from the data, not from the text of the source: active = normalized growth mostly below about 0.91 (no sharp cut-off); inconclusive = no clear call, values can overlap the other calls; inactive = mostly above about 0.92. This is one part of the list.

Experiment: chemical genetic growth profiling, strain panel (AID 1159580);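 note: tested at 20 µM; growth read once vehicle control cultures reached saturation at 30 °C; 1 = growth at the plate median or of vehicle wells; lower values mean less growth of the strain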
Conditions: S. cerevisiae deletion strains, growth OD
[1] = locus YAR019C, strain CDC15, active compounds read low
[2] = locus YBL105C, strain PKC1, active compounds read low
[3] = locus YBR135W, strain CKS1, active compounds read low
[4] = locus YBR136W, strain MEC1, active compounds read low
[5] = locus YBR160W, strain CDC28, active compounds read low
[6] = locus YDL017W, strain CDC7, active compounds read low
[7] = locus YDL028C, strain MPS1, active compounds read low
[8] = locus YDL101C, strain DUN1, active compounds read low
[9] = locus YDL108W, strain KIN28, active compounds read low
[10] = locus YDL132W, strain cdc53, active compounds read low
[11] = locus YDL214C, strain PRR2, active compounds read low
[12] = locus YDR052C, strain DBF4, active compounds read low
[13] = locus YDR054C, strain cdc34, active compounds read low
[14] = locus YDR226W, strain ADK1, active compounds read low
[15] = locus YDR477W, strain SNF1, active compounds read low
[16] = locus YER123W, strain YCK3, active compounds read low
[17] = locus YER133W, strain GLC7, active compounds read low
[18] = locus YFL009W, strain cdc4, active compounds read low
[19] = locus YFL029C, strain CAK1, active compounds read low
[20] = locus YFR003C, strain YPI1, active compounds read low
[21] = locus YFR019W, strain FAB1, active compounds read low
[22] = locus YFR028C, strain CDC14, active compounds read low
[23] = locus YGR040W, strain KSS1, active compounds read low
[24] = locus YGR052W, strain FMP48, active compounds read low
[25] = locus YGR092W, strain DBF2, active compounds read low
[26] = locus YHR030C, strain SLT2, active compounds read low
[27] = locus YHR079C, strain IRE1, active compounds read low
[28] = locus YHR082C, strain KSP1, active compounds read low
[29] = locus YHR205W, strain SCH9, active compounds read low
[30] = locus YIL147C, strain SLN1, active compounds read low
[31] = locus YJL095W, strain BCK1, active compounds read low
[32] = locus YJL128C, strain PBS2, active compounds read low
[33] = locus YJL157C, strain FAR1, active compounds read low
[34] = locus YJR016C, strain ILV3, active compounds read low
[35] = locus YJR066W, strain TOR1 (second series), active compounds read low
[36] = locus YJR066W, strain TOR1, active compounds read low
[37] = locus YKL048C, strain ELM1, active compounds read low
[38] = locus YKL067W, strain YNK1, active compounds read low
[39] = locus YKL101W, strain HSL1, active compounds read low
[40] = locus YKL193C, strain SDS22, active compounds read low
[41] = locus YKL203C, strain TOR2, active compounds read low
[42] = locus YLR113W, strain HOG1, active compounds read low
[43] = locus YLR133W, strain CKI1, active compounds read low
[44] = locus YLR403W, strain SFP1, active compounds read low
[45] = locus YML070W, strain DAK1, active compounds read low
[46] = locus YMR001C, strain CDC5, active compounds read low
[47] = locus YMR205C, strain PFK2 (second series), active compounds read low
[48] = locus YMR277W, strain FCP1, active compounds read low
[49] = locus YNL006W, strain LST8, active compounds read low
[50] = locus YNL020C, strain ARK1, active compounds read low
[51] = locus YNL161W, strain CBK1, active compounds read low
[52] = locus YNL183C, strain NPR1, active compounds read low
[53] = locus YNL207W, strain RIO2, active compounds read low
[54] = locus YNL222W, strain SSU72, active compounds read low
[55] = locus YNL307C, strain MCK1 (second series), active compounds read low
[56] = locus YOL078W, strain AVO1, active compounds read low
[57] = locus YOL136C, strain PFK27, active compounds read low
[58] = locus YOR061W, strain CKA2, active compounds read low
[59] = locus YOR119C, strain RIO1, active compounds read low
[60] = locus YOR231W, strain MKK1, active compounds read low
[61] = locus YOR329C, strain SCD5, active compounds read low
[62] = locus YPL031C, strain PHO85, active compounds read low
[63] = locus YPL153C, strain RAD53, active compounds read low
[64] = locus YPL204W, strain HRR25, active compounds read low
[65] = locus YPL209C, strain IPL1, active compounds read low
[66] = locus YPL256C, strain CLN2, active compounds read low
[67] = locus YPR025C, strain CCL1, active compounds read low
[68] = locus YPR106W, strain ISR1, active compounds read low
[69] = locus YPR111W, strain DBF20, active compounds read low
[70] = strain NNK1, active compounds read low
[71] = strain TSCII, active compounds read low

Measured: normalized growth

C[C@@H](Nc1ncnc2sc3c(c12)CCCC3)c1ccccc1
active: [42] 0.766 | [66] 0.787
inactive: [1] 0.955 | [2] 0.955 | [3] 0.953 | [4] 0.958 | [5] 0.942 | [6] 0.961 | [7] 0.954 | [8] 0.945 | [9] 0.95 | [10] 0.951 | [11] 0.904 | [12] 0.963 | [13] 0.94 | [14] 0.963 | [15] 0.932 | [16] 0.895 | [17] 0.928 | [18] 0.951 | [19] 0.949 | [20] 0.958 | [21] 0.941 | [22] 0.951 | [23] 0.913 | [24] 0.954 | [25] 0.901 | [26] 0.924 | [27] 0.914 | [28] 0.944 | [29] 0.877 | [30] 0.954 | [31] 0.931 | [32] 0.889 | [33] 0.916 | [34] 0.963 | [35] 0.901 | [36] 0.969 | [37] 0.907 | [38] 0.917 | [39] 0.891 | [40] 0.953 | [41] 0.967 | [43] 0.919 | [44] 0.89 | [45] 0.893 | [46] 0.951 | [47] 0.919 | [48] 0.951 | [49] 0.956 | [50] 0.915 | [51] 0.954 | [52] 0.918 | [53] 0.944 | [54] 0.949 | [55] 0.912 | [56] 0.955 | [57] 0.893 | [58] 0.916 | [59] 0.979 | [60] 0.844 | [61] 0.959 | [62] 0.942 | [63] 0.918 | [64] 0.932 | [65] 0.947 | [67] 0.949 | [68] 0.93 | [69] 0.922 | [70] 0.929 | [71] 0.951

CC1CCC(C(C)C)C(N(Cc2ccccc2)C(=O)c2ccccc2)C1 (stereo unspecified)
inactive: [1] 0.996 | [2] 0.987 | [3] 0.986 | [4] 0.98 | [5] 0.986 | [6] 0.987 | [7] 0.994 | [8] 0.974 | [9] 0.986 | [10] 0.984 | [11] 0.961 | [12] 0.985 | [13] 0.991 | [14] 0.98 | [15] 0.98 | [16] 0.97 | [17] 0.978 | [18] 0.985 | [19] 0.994 | [20] 0.985 | [21] 0.954 | [22] 0.981 | [23] 0.963 | [24] 0.969 | [25] 0.946 | [26] 1.01 | [27] 1 | [28] 1.01 | [29] 0.911 | [30] 0.987 | [31] 0.923 | [32] 0.923 | [33] 0.979 | [34] 0.992 | [35] 0.959 | [36] 1.01 | [37] 0.958 | [38] 0.967 | [39] 0.932 | [40] 0.994 | [41] 1.01 | [42] 0.922 | [43] 0.945 | [44] 0.913 | [45] 0.961 | [46] 0.992 | [47] 0.976 | [48] 0.987 | [49] 0.988 | [50] 0.956 | [51] 0.984 | [52] 0.975 | [53] 0.979 | [54] 0.99 | [55] 0.898 | [56] 0.981 | [57] 0.925 | [58] 0.971 | [59] 1.05 | [60] 0.977 | [61] 0.991 | [62] 0.981 | [63] 0.983 | [64] 0.952 | [65] 0.986 | [66] 1.04 | [67] 0.988 | [68] 0.976 | [69] 0.948 | [70] 0.965 | [71] 0.985

CC(C)N(CCC(=O)c1ccc2ccccc2c1)Cc1ccccc1
active: locus YAL013W, strain DEP1, active compounds read low 0.086 | locus YAL040C, strain CLN3, active compounds read low 0.0757 | locus YCL061C, strain MRC1 (second series), active compounds read low 0.0525 | locus YDR150W, strain NUM1, active compounds read low 0.058 | locus YDR363W, strain ESC2, active compounds read low 0.141 | locus YER002W, strain NOP16, active compounds read low 0.0619 | locus YGR078C, strain PAC10, active compounds read low 0.107 | locus YJR075W, strain HOC1, active compounds read low 0.0706 | locus YMR307W, strain GAS1, active compounds read low 0.0933 | locus YNL128W, strain TEP1, active compounds read low 0.0691 | locus YNL153C, strain GIM3, active compounds read low 0.0944 | locus YNL175C, strain NOP13, active compounds read low 0.111 | locus YNL197C, strain WHI3, active compounds read low 0.534 | locus YNL224C, strain SQS1, active compounds read low 0.0703 | locus YOR083W, strain WHI5 (second series), active compounds read low 0.124

CNCC[C@H](Oc1cccc2ccccc12)c1cccs1
inactive: [26] 0.991 | [27] 0.993 | [31] 1 | [36] 0.924 | [42] 1.02 | [52] 0.938 | [60] 0.988 | [66] 0.987

CNC(=O)Sc1c(-c2ccc(Cl)cc2)nn(C(=O)NC)c1SC
inactive: [1] 0.979 | [2] 0.961 | [3] 0.949 | [4] 0.952 | [5] 0.961 | [6] 0.949 | [7] 0.941 | [8] 0.958 | [9] 0.94 | [10] 0.978 | [12] 0.939 | [13] 0.985 | [14] 0.952 | [18] 0.962 | [19] 0.974 | [20] 0.946 | [22] 0.985 | [30] 0.934 | [32] 0.911 | [34] 0.969 | [40] 0.97 | [46] 0.971 | [48] 0.979 | [49] 0.971 | [51] 0.954 | [53] 0.964 | [54] 0.969 | [56] 0.981 | [61] 0.977 | [65] 0.97 | [67] 0.973 | [68] 0.994 | [69] 0.982 | [70] 0.996 | [71] 0.977
active: [11] 0.319 | [15] 0.428 | [16] 0.199 | [17] 0.485 | [21] 0.264 | [23] 0.413 | [24] 0.315 | [25] 0.266 | [26] 0.335 | [27] 0.324 | [28] 0.353 | [29] 0.446 | [31] 0.256 | [33] 0.315 | [35] 0.286 | [36] 0.302 | [37] 0.545 | [38] 0.335 | [39] 0.378 | [41] 0.491 | [42] 0.284 | [43] 0.397 | [44] 0.482 | [45] 0.297 | [47] 0.461 | [50] 0.342 | [52] 0.274 | [55] 0.233 | [57] 0.316 | [58] 0.355 | [59] 0.467 | [60] 0.315 | [62] 0.422 | [63] 0.337 | [64] 0.399 | [66] 0.368
